Data as given in PubChem BioAssay (NCI).
Compounds without any hit were thinned out: in the full panel of roughly 79,000, 15% have a hit. A number with no mark means an inactive call. Activity calls are given as the source filed them. Cut-off read from the data, not from the text of the source: active = growth inhibition above about 70%; inactive = the rest.

Key:
[1] = NCI Yeast Anticancer Drug Screen. Data for the rad50 strain (AID 155);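 note: 0% = growth of vehicle-only cultures of the same strain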; conditions: S. cerevisiae rad50 strain growth inhibition, active compounds read high
In short: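 Vehicle-treated cultures provide the reference for the growth inhibition reported for compound-exposed, repair-deficient yeast.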

[2] = NCI Yeast Anticancer Drug Screen. Data for the mec2-1 strain (AID 157); conditions: S. cerevisiae mec2-1 strain, active compounds read high
In short: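 Test agents were screened against the mec2-1 yeast strain, with defined DNA repair or cell cycle alteration. Growth was scored as inhibition against vehicle-only controls.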

[3] = NCI Yeast Anticancer Drug Screen. Data for the sgs1 mgt1 strain (AID 161);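 note: 0% = growth of cultures given vehicle only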; conditions: S. cerevisiae sgs1 mgt1 strain, active compounds read high
In short: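 Test agents were incubated with a DNA-repair-mutant yeast strain. Growth was then read and compared against vehicle-treated controls.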

[4] = NCI Yeast Anticancer Drug Screen. Data for the cln2 rad14 strain (AID 165);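 note: 0% = growth equal to vehicle treated cultures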; conditions: S. cerevisiae cln2 rad14 strain, active compounds read high
In short: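 Growth of compound-exposed yeast (cln2 rad14 genotype) measured and expressed as inhibition relative to vehicle.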

[5] = NCI Yeast Anticancer Drug Screen. Data for the bub3 strain (AID 167); conditions: S. cerevisiae bub3 mutant strain, active compounds read high
In short: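 Mutant yeast screening strain plus compound; vehicle-treated cultures serve as the 0% inhibition reference.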

[6] = NCI Yeast Anticancer Drug Screen. Data for the mlh1 rad18 strain (AID 175); conditions: S. cerevisiae mlh1 rad18 strain growth inhibition, active compounds read high
In short: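 In this whole-cell yeast screen, a strain with altered DNA damage repair is challenged with compound, and its growth is measured against matched vehicle-treated controls.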

[7] = at 5.0 µM (retest, dose inferred, filed as 0.5)
[8] = at 50.0 µM (retest, dose inferred, filed as 5.0)

c1csc(CNCc2cccs2)c1
growth inhibition [1, 7]: -3%
growth inhibition [1, 8]: -5%
growth inhibition ([1]; at 50.0 µM): -13.9%
growth inhibition [2, 7]: -2%
growth inhibition [2, 8]: 1%
growth inhibition ([2]; at 50.0 µM): 1.45%
growth inhibition [3, 7]: -1%
growth inhibition [3, 8]: -5%
growth inhibition ([3]; at 50.0 µM): -1.2%
growth inhibition [4, 7]: -4%
growth inhibition [4, 8]: -4%
growth inhibition ([4]; at 50.0 µM): -23.4%
growth inhibition [5, 7]: -1%
growth inhibition [5, 8]: -5%
growth inhibition ([5]; at 50.0 µM): 1.3%
growth inhibition [6, 7]: 0%
growth inhibition [6, 8]: -7%
growth inhibition ([6]; at 50.0 µM): 37.3%

CCOC(=O)C1=C(C)Oc2cc3c(cc2C1c1cc(OC)c(OC)c(OC)c1)OCO3 (configuration not stated)
growth inhibition [1, 7]: 8%
growth inhibition [1, 8]: 40%
growth inhibition ([1]; at 50.0 µM): 54.6%
growth inhibition [2, 7]: 11%
growth inhibition [2, 8]: 64%
growth inhibition ([2]; at 50.0 µM): 28.9%
growth inhibition [3, 7]: -1%
growth inhibition [3, 8]: 37%
growth inhibition ([3]; at 50.0 µM): 47.3%
growth inhibition [4, 7]: 11%
growth inhibition [4, 8]: 89% (active)
growth inhibition ([4]; at 50.0 µM): 19.1%
growth inhibition [5, 7]: 36%
growth inhibition [5, 8]: 94% (active)
growth inhibition ([5]; at 50.0 µM): 55.6%
growth inhibition [6, 7]: 12%
growth inhibition [6, 8]: 83% (active)
growth inhibition ([6]; at 50.0 µM): 45.8%

CC(=O)O[C@@H]1c2c(c3c(=O)c4cccc(O)c4c(=O)c=3c2=[N+]=[N-])[C@H](OC(C)=O)[C@@H](OC(C)=O)[C@]1(C)O
growth inhibition [1, 7]: 99% (active)
growth inhibition [1, 8]: 99% (active)
growth inhibition ([1]; at 50.0 µM): 92% (active)
growth inhibition [2, 7]: 99% (active)
growth inhibition [2, 8]: 99% (active)
growth inhibition ([2]; at 50.0 µM): 93.7% (active)
growth inhibition [3, 7]: 99% (active)
growth inhibition [3, 8]: 99% (active)
growth inhibition ([3]; at 50.0 µM): 93% (active)
growth inhibition [4, 7]: 99% (active)
growth inhibition [4, 8]: 99% (active)
growth inhibition ([4]; at 50.0 µM): 91.3% (active)
growth inhibition [5, 7]: 98% (active)
growth inhibition [5, 8]: 99% (active)
growth inhibition ([5]; at 50.0 µM): 91.4% (active)
growth inhibition [6, 7]: 99% (active)
growth inhibition [6, 8]: 99% (active)
growth inhibition ([6]; at 50.0 µM): 91.6% (active)

CC/S(=N\S(=O)(=O)c1ccc(C)cc1)c1cccc[n+]1[O-] (configuration not stated)
growth inhibition [1, 7]: 83% (active)
growth inhibition [1, 8]: 97% (active)
growth inhibition ([1]; at 50.0 µM): 96.1% (active)
growth inhibition [2, 7]: 82% (active)
growth inhibition [2, 8]: 99% (active)
growth inhibition ([2]; at 50.0 µM): 96.7% (active)
growth inhibition [3, 7]: 79% (active)
growth inhibition [3, 8]: 98% (active)
growth inhibition ([3]; at 50.0 µM): 98% (active)
growth inhibition [4, 7]: 51%
growth inhibition [4, 8]: 98% (active)
growth inhibition ([4]; at 50.0 µM): 91.2% (active)
growth inhibition [5, 7]: 85% (active)
growth inhibition [5, 8]: 98% (active)
growth inhibition ([5]; at 50.0 µM): 96.3% (active)
growth inhibition [6, 7]: 87% (active)
growth inhibition [6, 8]: 98% (active)
growth inhibition ([6]; at 50.0 µM): 95.4% (active)
